VLA-4 inh – inhibition in a human VLA-4 binding assay. P13612. 330,000 compounds, 0.2% hits. inhibition, % (about 7 µM as worked out from the volumes in the protocol). VLA-4 expressing cells, ligand binding flow cytometry; in the data active means inhibition above about 50%
AI-2 QS mod – modulates the Vibrio harveyi AI-2 quorum sensing system; 300,000 compounds, 0.4% hits; activity change, % at 7.5 µM; AID 2094; Vibrio harveyi JMH597 AI-2 luminescence/OD600 ratio, 9 h; active compounds read low; strain lacks LuxN and CqsS sensors; 0 = neutral-control median; in the data active means activity change below about -75%, passing the limit was not always enough; inconclusive means no clear call, values can overlap the other calls;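 further: luminescence divided by OD600 gain over 9 h not by final OD600 alone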
DSG3 Ab inh – inhibitors of pemphigus antibody binding to human desmoglein-3; DSG3-coupled beads, scFv-anti-DSG3-GFP binding, flow cytometry; active compounds read low; binding (percent of control), % at 10 µM; 310,000 compounds, 0.48% hits; P32926;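 active means binding more than 3 SD below its plate's average and above zero; inconclusive means below that plate limit but binding exactly zero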;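 further: hits lower antibody fragment binding to DSG3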
NTR1 ag – activates human neurotensin receptor 1. P30989. NTR1-U2OS beta-arrestin-GFP spot imaging, agonist mode. activation, % at 20 µM. 330,000 compounds, 0.17% hits. AID 493036;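 active means activation at or above 40% of the spot to cytoplasm intensity ratio, with at least 20 cells analyzed; inconclusive means wells under 20 cells, flagged as cytotoxic or low count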;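 further: 0% = DMSO without peptide and 100% = 100 nM NTR1 peptide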
Target sequence (P30989 whole entry, looked up): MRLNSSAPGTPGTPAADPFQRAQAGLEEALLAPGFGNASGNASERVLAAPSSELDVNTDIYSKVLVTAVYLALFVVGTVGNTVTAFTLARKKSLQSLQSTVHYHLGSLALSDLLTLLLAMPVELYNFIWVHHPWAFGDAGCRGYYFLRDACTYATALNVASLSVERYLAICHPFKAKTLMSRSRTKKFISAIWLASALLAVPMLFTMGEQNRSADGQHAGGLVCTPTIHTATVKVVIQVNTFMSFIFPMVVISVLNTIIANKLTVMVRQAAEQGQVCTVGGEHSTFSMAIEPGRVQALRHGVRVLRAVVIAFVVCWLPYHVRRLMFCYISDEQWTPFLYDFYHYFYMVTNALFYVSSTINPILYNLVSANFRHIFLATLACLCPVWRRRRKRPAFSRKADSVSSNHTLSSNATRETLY
JMH597 growth rt – retest Vibrio harveyi JMH597 growth inhibition; OD600 absorbance, 9 h; lacks LuxN and CqsS sensors; AID 2726; shares compounds with AI-2 QS mod; 750 compounds, 1% hits; growth inhibition, % at 7.5 µM;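 active means every replicate shows growth inhibition above 50%; inconclusive means at least half, but not all, replicates pass that cutoff; inactive means fewer than half of replicates pass it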
BB721 const-QS lum – retest counter-screen: BB721 constitutive quorum sensing luminescence decrease; shares compounds with AI-2 QS mod; Vibrio harveyi BB721 luminescence, 9 h; inhibition, % at 7.5 µM; 750 compounds, 95% hits;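 active means inhibition above about 80% in every replicate, not just on average, limit read from the data; inconclusive means at least half of replicates past the limit, but not all; inactive means fewer than half of replicates past the limit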
BB721 growth rt – retest: inhibitors of Vibrio harveyi BB721 growth; shares compounds with AI-2 QS mod; OD600 absorbance, 9 h; growth inhibition, % at 7.5 µM; 750 compounds, 3% hits; AID 2728;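 active means every replicate shows growth inhibition above 50%; inconclusive means at least half but not all replicates above 50% inhibition; inactive means under half of replicates above 50% inhibition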
AI-2 QS JMH597 – Vibrio harveyi AI-2 signaling luminescence modulation – JMH597 strain, confirmation | shares compounds with AI-2 QS mod | Vibrio harveyi JMH597 AI-2 quorum sensing luminescence, 9 h; luxN and CqsS knockout, AI-2 only | inhibition, % at 7.5 µM | 750 compounds, 97% hits | AID 2736;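 active means every replicate shows more than 75% inhibition of signal versus neutral control wells; inconclusive means half to three quarters of replicates exceed 75% inhibition; inactive means fewer than half of replicates exceed 75% inhibition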
Active calls of the source: *; i = inactive; ? = inconclusive; / = no result given. This is a sample that favours compounds with a hit; in the whole collection about 1.1% have one here.

SMILES	VLA-4 inh	AI-2 QS mod	DSG3 Ab inh	NTR1 ag	JMH597 growth rt	BB721 const-QS lum	BB721 growth rt	AI-2 QS JMH597
CC(C)OC(=O)c1ccc(NC(=O)CSc2nc3ncccc3[nH]2)cc1	11.7	-85.1*	99.3	-0.1	27.3	96.2*	22.5	97.5*
Cc1ccc2nc(NC(=O)COC(=O)c3ccco3)sc2c1	-2.3	-91.6*	/	-1.5	-18.6	97.6*	-40.1	98.5*
O=C(CSc1n[nH]c(=O)n1C1CC1)Nc1ccc(Cl)c(Cl)c1	4.4	-82.6*	87.9	0.4	-16.1	88.3*	-7.2	91.4*
C[C@@H](NC(=O)c1[nH]cnc1C(=O)Nc1ccccc1)c1ccccc1	19.2	/	102.0	26.8	/	/	/	/
Cc1ccc(NC(=O)c2sc(N)nc2-c2ccccc2)cc1C	8.0	5.5	83.4	2.7	/	/	/	/
C[C@H](CO)N1C[C@H](C)[C@@H](CN(C)Cc2ccc(Oc3ccccc3)cc2)Oc2cc(Br)ccc2S1(=O)=O	/	/	108.8	/	/	/	/	/
CC(C)c1ccc(/C=N/NC(=O)C2CCCC2)cc1	6.4	?	100.8	2.9	-1.5	91.4*	3.9	92.4*
CC1=NN(c2ccc(C)cc2)C(=O)/C1=C/c1ccc(-c2cc([N+](=O)[O-])ccc2O)o1	/	19.6	107.7	8.0	/	/	/	/
CC(C)c1ccc(NC(=O)C2CSC3(C)CCC(=O)N23)cc1 (stereo unspecified)	14.8	-91.3*	99.2	-0.6	3.2	93.2*	1.1	96.0*
Cc1ccc(SCc2nc(-c3cccnc3)no2)cc1	24.5	?	117.1	0.5	23.0	95.9*	10.0	96.8*
CCc1cc2ccccc2nc1SCC(=O)Nc1cc(C)on1	8.2	6.5	87.2	3.7	/	/	/	/
O=C(N/N=C/C(Cl)=C/c1ccccc1)c1ccco1	4.0	12.6	100.5	0.6	/	/	/	/
COC(=O)C(C)Oc1cc(C)ccc1COc1ccc(-n2nc(C)n(C(F)F)c2=O)cc1 (stereo unspecified)	3.0	20.0	98.0	2.5	/	/	/	/
N/C(=N\OC(=O)COc1ccccc1)c1ccncc1	-3.4	-47.1	104.3	-0.8	/	/	/	/
COc1nc(=O)n(C2C=CC(=O)O2)cc1F (stereo unspecified)	/	/	104.9	/	/	/	/	/
CN(c1cccc(Cl)c1)S(=O)(=O)c1cccc(C(=O)NCc2ccncc2)c1	9.2	/	98.9	2.6	/	/	/	/
OCC[C@@H]1NCc2cc(CO)cc(-c3ccccc3)c21	/	/	109.9	/	/	/	/	/
CC(C)c1ccc(NC(=O)CSc2nc3ncccc3[nH]2)cc1	14.0	-82.7*	107.6	2.0	24.7	92.8*	17.9	95.2*
O=C(CNC(=O)c1cccs1)N/N=C/c1ccc(Cl)cc1	15.2	-87.0*	119.1	1.1	-3.3	96.4*	8.7	96.5*
Cc1c(C(C)NC(=O)c2cc(COc3cccc4cnccc34)on2)cnn1C (stereo unspecified)	1.2	-81.1*	120.1	0.1	19.2	80.5*	18.3	87.7*
Cc1ccc(S(=O)(=O)N2CCCC2CNC(=O)C(=O)NC2CCCC2)cc1 (stereo unspecified)	3.1	5.5	85.5	0.7	/	/	/	/
O=C(c1cc2cc(Cl)ccc2[nH]1)N1CCN(Cc2ccc3c(c2)OCO3)CC1	2.6	-94.2*	106.5	6.9	18.0	98.5*	-97.8	98.9*
CCOC(=O)c1c(NC(=O)COC)sc(C)c1C	1.8	19.9	104.0	1.3	/	/	/	/
NC(=O)C1CC(=O)N(c2ccc(OCc3ccc(Cl)c(Cl)c3)cc2)C1 (stereo unspecified)	/	/	99.9	/	/	/	/	/
Cc1[nH]c(=O)[nH]c(=O)c1S(=O)(=O)Nc1ccc(Oc2ccccc2)cc1	5.0	36.7	110.5	-0.3	/	/	/	/
SMILES	VLA-4 inh	AI-2 QS mod	DSG3 Ab inh	NTR1 ag	JMH597 growth rt	BB721 const-QS lum	BB721 growth rt	AI-2 QS JMH597
COc1ccccc1/C=N/NC(=O)Cn1cnc([N+](=O)[O-])n1	-1.0	18.7	85.4	-1.0	/	/	/	/
O=C(Cn1cnc2c(nnn2Cc2ccccc2)c1=O)c1ccccc1	-20.7	6.2	105.3	2.5	/	/	/	/
O=C(c1ccc(COc2ccc(Cl)cc2)o1)N1CCN(Cc2ccc3c(c2)OCO3)CC1	9.3	-97.2*	99.5	7.0	133.5*	99.9*	111.1*	99.9*
COc1cc(C=Cc2nnc3c4ccccc4cnn23)cc(OC)c1OC	/	/	102.8	/	/	/	/	/
Clc1ccccc1OCc1nc(-c2ccc(Br)o2)no1	0.8	-60.9	101.0	-2.6	/	/	/	/
O=C(Cn1cnc2ccccc2c1=O)Nc1ccc(S(=O)(=O)N2CCOCC2)cc1	-0.4	-94.5*	116.3	-0.9	0.9	98.8*	-5.7	99.1*
N/C(=N\OC(=O)CC1CCCCC1)c1cccc(Br)c1	11.9	-80.3*	112.6	0.9	21.5	95.7*	28.3	96.4*
CCCN1CCN(C(=O)c2ccc3[nH]c(C)c(C)c3c2)CC1	/	/	97.0	/	/	/	/	/
CCCn1c(=O)n(C)c(=O)c2c(SCC(=O)Nc3cc(C)on3)nc(C(C)(C)C)nc21	-17.0	/	100.0	9.9	/	/	/	/
CC12CCC(=O)N1C(C(=O)Nc1cccc(F)c1)CS2 (stereo unspecified)	7.6	17.7	113.6	0.1	/	/	/	/
O=CN(/C=C1\Sc2ccccc2C1=O)Cc1ccccc1	-0.1	-89.9*	100.0	1.4	78.0	95.8*	-59.3	97.2*
OCCN1CN=C(Nc2nc3ccccc3s2)NC1	-1.6	26.2	102.5	3.0	/	/	/	/
CC(=O)c1cccc(OCc2cc(C(=O)N(C)Cc3cnccn3)no2)c1	-17.1	?	/	-0.1	21.0	92.4*	15.1	94.5*
c1ccc2c(CSc3nnc(-c4ccncc4)o3)cccc2c1	-10.9	-83.3*	104.4	10.2	5.0	94.3*	-7.9	95.6*
C=CCNC(=O)NC(=O)CN1C(=O)NC(c2ccccc2)(c2ccccc2)C1=O	5.7	-84.9*	103.0	0.1	-4.0	93.6*	-9.4	95.7*
O=C(Nc1ccccc1C(=O)N1CCOCC1)c1ccc(Br)cc1	4.5	4.2	109.1	-0.7	/	/	/	/
CN(Cc1nccn1C)C(=O)c1cc(COc2cccc(C(F)(F)F)c2)on1	4.9	20.3	/	-1.3	/	/	/	/
CCCC(=O)NC(=S)Nc1ccccc1F	19.3	-85.3*	115.9	1.3	20.9	92.4*	23.9	86.5*
Cc1ccc(CNC(=O)/C=C/c2cccs2)cc1	-1.9	-96.2*	/	0.7	0.1	98.6*	-10.2	99.0*
CCN(CC)S(=O)(=O)c1ccc(C(=O)NC(=S)N2CCCCC2C)cc1 (stereo unspecified)	/	/	109.2	/	/	/	/	/
